# Laboratory results taken from PubChem BioAssay (Tox21).
# Several values for one entry are separate records, joined by “and”; a condition that tells them apart may be missing. Equal entries are not always repeated. Activity calls are given as the source filed them. A call without a number means that no potency is given here. Unless noted, calls follow the shape of the dose curve; as a rule, active = well fitted curve in the direction sought with a large enough effect in the repeat runs; inconclusive = weak or mixed curves; inactive = no such curve, though single readings can be large; an effect the other way counts as inactive or inconclusive. Positions of bridges follow the written chain, without caps; N, C: chain ends. Non-standard residues stand in square brackets, D forms with d. Residues, ends and D or L forms follow the SMILES beside them. *: point of attachment. Dab(CH2SO3H) = N[C@@H](CCNCS(=O)(=O)O)C(=O)O; X3 = CC[C@@H](C)CCCCC(=O)*; Dab = NCC[C@H](N)C(=O)O
# Key:
# [1] = qHTS assay to identify small molecule antagonists of the glucocorticoid receptor (GR) signaling pathway - cell viability counter screen (AID 720693); also: nearly all actives have a fitted effect of over 55% in size; also: potency is read from the fitted curve at half-maximal effect
# [2] = qHTS assay for identifying genotoxic compounds that show differential cytotoxicity against isogenic chicken DT40 cell lines with known DNA damage response pathways - wild type cell line (AID 743012); also: nearly all actives have a fitted effect of over 60% in size; also: potency is read from the fitted curve at half-maximal effect
# How it was run: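 CellTiter-Glo luminescence readout of viability in wild type DT40 cells after 40 h compound exposure at 37 C/5% CO2; 300 cells/well; reagent incubated 30 min at room temperature before reading.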
# [3] = qHTS assay for identifying genotoxic compounds that show differential cytotoxicity against isogenic chicken DT40 cell lines with known DNA damage response pathways - Rev3 mutant cell line (AID 743014); also: nearly all actives have a fitted effect of over 55% in size; also: potency is read from the fitted curve at half-maximal effect
# [4] = qHTS assay to identify small molecule antagonists of the androgen receptor (AR) signaling pathway - cell viability counter screen (AID 743033; also: nearly all actives have a fitted effect of over 45% in size; also: potency is read from the fitted curve at half-maximal effect)
# [5] = molecular target: Androgen receptor (Homo sapiens) (UniProt P10275); test: qHTS assay to identify small molecule antagonists of the androgen receptor (AR) signaling pathway (AID 743035; active = well fitted inhibition curve with a large enough effect in the signal ratio in the repeat runs, not every such curve was filed as active; inconclusive = weak or mixed curves, or effect the other way; inactive = no such curve, though single readings can be large or run the other way; the % refers to the signal ratio)
# How it was run: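 AR-bla HEK293 reporter cells; 4 h settle at 37C/5% CO2; compound + R1881 agonist, 16 h at 37C; LiveBLAzer B/G FRET substrate 2 h RT; fluorescence intensity read. qHTS format.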
# [6] = molecular target: Androgen receptor (Homo sapiens) (UniProt P10275); test: qHTS assay to identify small molecule agonists of the androgen receptor (AR) signaling pathway (AID 743036; active = well fitted activation curve with a large enough effect in the signal ratio in the repeat runs, with a control signal flat, not every such curve was filed as active; inconclusive = weak or mixed curves, or effect the other way; inactive = no such curve, though single readings can be large or run the other way; the % refers to the signal ratio)
# How it was run: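 Screening used 2,000 AR-bla HEK293 cells per well, treated 16 h at 37C with test compounds in DMSO alongside positive and DMSO-only controls; beta-lactamase activity was then read by LiveBLAzer B/G FRET fluorescence after 2 h at room temperature.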
# [7] = molecular target: Androgen receptor (Homo sapiens) (UniProt P10275); test: qHTS assay to identify small molecule agonists of the androgen receptor (AR) signaling pathway using the MDA cell line (AID 743040; also: nearly all actives have a fitted effect of over 20% in size)
# How it was run: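 Luciferase read-out, ONE-Glo, 30 min RT. Cells: MDA-kb2 AR-luc, MMTV promoter with AR and GR response elements. Compound exposure 16 h, 37C, 0% CO2, after 5 h pre-incubation. qHTS agonist mode.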
# [8] = qHTS assay to identify small molecule antagonists of the androgen receptor (AR) signaling pathway using the MDA cell line - cell viability counter screen (AID 743041; also: nearly all actives have a fitted effect of over 45% in size; also: potency is read from the fitted curve at half-maximal effect)
# How it was run: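 Cytotoxicity counter screen: MDA-kb2 AR-luc cells, compound + R1881, 16 h, 37C, 0% CO2; CellTiter-Fluor added at 15.5 h, fluorescence read after 30 min.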
# [9] = molecular target: Androgen receptor (Homo sapiens) (UniProt P10275); test: qHTS assay to identify small molecule antagonists of the androgen receptor (AR) signaling pathway using the MDA cell line (AID 743042; also: nearly all actives have a fitted effect of over 55% in size)
# How it was run: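 MDA-kb2 breast carcinoma cells carrying MMTV-luciferase (AR/GR responsive) were co-treated with compounds and the agonist R1881 for 16 h at 37C. Inhibition read as ONE-Glo luminescence; CellTiter-Fluor fluorescence measured in parallel for cytotoxicity.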
# [10] = qHTS assay to identify small molecule antagonists of the thyroid receptor (TR) signaling pathway - cell viability counter screen (AID 743064); also: nearly all actives have a fitted effect of over 50% in size; also: potency is read from the fitted curve at half-maximal effect
# How it was run: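 Viability of T3-stimulated (1 nM final) GH3.TRE-Luc cells is measured by CellTiter-Fluor fluorescence after 23.5 h compound exposure at 37 °C plus 30 min reagent incubation.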
# [11] = test system: thyroid hormone receptor (rat, GH3 cells); test: qHTS assay to identify small molecule agonists of the thyroid receptor (TR) signaling pathway (AID 743066; calls by dose curve)
# [12] = molecular target: Estrogen receptor (Homo sapiens) (UniProt P03372); test: qHTS assay to identify small molecule antagonists of the estrogen receptor alpha (ER-alpha) signaling pathway (AID 743069; active = well fitted curve in the direction sought with a large enough effect in the signal ratio in the repeat runs, not every such curve was filed as active; inconclusive = weak or mixed curves, or effect the other way; inactive = no such curve, though single readings can be large or run the other way; the % refers to the signal ratio; also: potency is read from the fitted curve at half-maximal effect)
# How it was run: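 Beta-lactamase FRET fluorescence is read after 2 hr at room temperature with LiveBLAzer B/G substrate. Before that, ER-alpha-bla HEK293 cells sit 4 hr after plating, then receive compound plus 17beta-estradiol and incubate 18 hr at 37C.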
# [13] = qHTS assay to identify small molecule antagonists of the estrogen receptor alpha (ER-alpha) signaling pathway - cell viability counter screen (AID 743074; calls by dose curve;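 also: HEK293 cells carrying ER-alpha-UAS-bla reporter stimulated with 17beta-estradiol; nearly all actives have a fitted effect of over 45% in size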; also: potency is read from the fitted curve at half-maximal effect)
# [14] = molecular target: Estrogen receptor (Homo sapiens) (UniProt P03372); test: qHTS assay to identify small molecule agonists of the estrogen receptor alpha (ER-alpha) signaling pathway (AID 743075; calls by dose curve;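 also: HEK293 GripTite cells with ER-alpha and UAS-driven beta-lactamase reporter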)
# [15] = molecular target: Estrogen receptor (Homo sapiens) (UniProt P03372); test: qHTS assay to identify small molecule agonists of the estrogen receptor alpha (ER-alpha) signaling pathway using the BG1 cell line (AID 743079); also: nearly all actives have a fitted effect of over 20% in size; also: potency is read from the fitted curve at half-maximal effect
# [16] = qHTS assay to identify small molecule antagonists of the estrogen receptor alpha (ER-alpha) signaling pathway using the BG1 cell line (AID 743080; calls by dose curve;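 also: BG1 cells stimulated with 17beta-estradiol alongside compound; nearly all actives have a fitted effect of over 25% in size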; also: potency is read from the fitted curve at half-maximal effect)
# How it was run: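 Endogenous full-length ER-alpha in BG1-Luc-4E2 cells drives a stably integrated 4×ERE luciferase gene; compounds were tested against 17beta-estradiol over 21.5 h, with luminescence and multiplexed viability fluorescence recorded.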
# [17] = qHTS assay to identify small molecule antagonists of the estrogen receptor alpha (ER-alpha) signaling pathway using the BG1 cell line - cell viability counter screen (AID 743081);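 also: compound given together with 17beta-estradiol as the ER stimulus; nearly all actives have a fitted effect of over 45% in size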; also: potency is read from the fitted curve at half-maximal effect
# Aromatase (Homo sapiens) = Aromatase (Homo sapiens) (UniProt P11511); test: qHTS assay to identify aromatase inhibitors (AID 743083); also: nearly all actives have a fitted effect of over 55% in size; also: potency is read from the fitted curve at half-maximal effect
# [18] = qHTS assay for identifying genotoxic compounds that show differential cytotoxicity against isogenic chicken DT40 cell lines with known DNA damage response pathways - Rad54/Ku70 mutant cell line (AID 743015); also: nearly all actives have a fitted effect of over 60% in size; also: potency is read from the fitted curve at half-maximal effect
# [19] = qHTS assay to identify small molecule antagonists of the thyroid receptor (TR) signaling pathway (AID 743065); also: nearly all actives have a fitted effect of over 55% in size; also: potency is read from the fitted curve at half-maximal effect
# How it was run: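 GH3.TRE-Luc rat pituitary cells (two TREs driving luciferase) were dosed with compound, then stimulated with 1 nM T3 (final) for 23.5 h at 37 C. ONE-Glo luminescence was the read-out, with CellTiter-Fluor fluorescence as the cytotoxicity counter-screen.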
# Chain of Androgen receptor (Homo sapiens) (P10275 whole entry, looked up): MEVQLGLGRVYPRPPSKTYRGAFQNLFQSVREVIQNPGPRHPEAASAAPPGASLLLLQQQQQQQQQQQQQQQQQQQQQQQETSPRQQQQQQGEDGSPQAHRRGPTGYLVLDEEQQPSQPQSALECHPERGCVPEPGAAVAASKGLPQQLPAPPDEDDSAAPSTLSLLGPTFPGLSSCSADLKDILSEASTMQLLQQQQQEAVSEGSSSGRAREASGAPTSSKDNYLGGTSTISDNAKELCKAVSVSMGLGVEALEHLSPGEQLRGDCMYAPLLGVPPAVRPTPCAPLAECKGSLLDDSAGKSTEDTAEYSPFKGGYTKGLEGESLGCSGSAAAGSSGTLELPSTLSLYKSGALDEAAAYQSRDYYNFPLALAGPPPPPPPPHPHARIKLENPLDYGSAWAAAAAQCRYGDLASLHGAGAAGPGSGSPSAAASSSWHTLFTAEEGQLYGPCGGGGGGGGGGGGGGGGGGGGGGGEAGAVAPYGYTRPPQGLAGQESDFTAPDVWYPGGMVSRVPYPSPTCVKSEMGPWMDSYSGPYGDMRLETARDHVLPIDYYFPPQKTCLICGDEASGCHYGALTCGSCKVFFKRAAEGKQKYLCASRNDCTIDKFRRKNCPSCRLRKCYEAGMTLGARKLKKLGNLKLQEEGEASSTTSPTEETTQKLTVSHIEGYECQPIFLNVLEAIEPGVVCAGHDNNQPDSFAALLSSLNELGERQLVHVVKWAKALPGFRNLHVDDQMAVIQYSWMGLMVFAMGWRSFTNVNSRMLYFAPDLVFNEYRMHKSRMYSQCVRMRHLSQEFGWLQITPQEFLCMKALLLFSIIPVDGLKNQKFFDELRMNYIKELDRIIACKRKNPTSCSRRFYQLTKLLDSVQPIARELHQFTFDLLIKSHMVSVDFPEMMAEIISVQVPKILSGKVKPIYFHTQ
# Chain of Aromatase (Homo sapiens) (P11511 whole entry, looked up): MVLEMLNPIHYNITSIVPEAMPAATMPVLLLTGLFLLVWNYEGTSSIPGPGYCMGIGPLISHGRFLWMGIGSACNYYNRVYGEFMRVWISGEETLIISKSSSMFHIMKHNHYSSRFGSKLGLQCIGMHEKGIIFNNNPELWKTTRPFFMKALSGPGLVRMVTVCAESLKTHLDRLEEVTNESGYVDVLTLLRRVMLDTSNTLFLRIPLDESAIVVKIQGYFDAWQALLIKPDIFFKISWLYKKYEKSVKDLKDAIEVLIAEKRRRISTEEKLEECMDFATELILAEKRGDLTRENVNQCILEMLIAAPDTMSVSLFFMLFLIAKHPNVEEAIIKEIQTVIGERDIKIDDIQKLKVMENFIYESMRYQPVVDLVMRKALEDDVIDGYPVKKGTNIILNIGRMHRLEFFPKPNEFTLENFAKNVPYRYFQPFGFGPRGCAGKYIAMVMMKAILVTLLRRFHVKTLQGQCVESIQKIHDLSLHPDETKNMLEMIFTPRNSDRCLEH
# Chain of Estrogen receptor (Homo sapiens) (P03372 whole entry, looked up): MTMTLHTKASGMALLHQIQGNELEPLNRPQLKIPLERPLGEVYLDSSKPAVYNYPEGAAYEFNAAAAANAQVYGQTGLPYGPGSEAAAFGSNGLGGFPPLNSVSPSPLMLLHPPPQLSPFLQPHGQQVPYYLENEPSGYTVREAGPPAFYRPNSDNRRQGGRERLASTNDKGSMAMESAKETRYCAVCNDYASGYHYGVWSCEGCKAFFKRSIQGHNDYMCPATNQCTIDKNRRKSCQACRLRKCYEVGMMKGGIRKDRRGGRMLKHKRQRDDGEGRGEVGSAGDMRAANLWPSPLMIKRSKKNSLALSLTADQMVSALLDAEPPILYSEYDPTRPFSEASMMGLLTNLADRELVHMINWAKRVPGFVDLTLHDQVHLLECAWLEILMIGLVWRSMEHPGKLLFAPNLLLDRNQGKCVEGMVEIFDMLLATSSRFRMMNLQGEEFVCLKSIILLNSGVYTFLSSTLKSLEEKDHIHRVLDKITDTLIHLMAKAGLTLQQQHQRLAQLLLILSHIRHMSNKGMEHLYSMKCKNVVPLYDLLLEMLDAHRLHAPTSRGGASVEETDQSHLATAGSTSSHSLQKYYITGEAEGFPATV
Compound,Potency [1],Potency [2],Potency [3],Potency [4],Potency [5],Potency [6],Potency [7],Potency [8],Potency [9],Potency [10],Potency [11],Potency [12],Potency [13],Potency [14],Potency [15],Potency [16],Potency [17],Potency (Aromatase (Homo sapiens)),Potency [18],Potency [19]
CCN(CC)CCn1c(=O)c(Cc2ccc(OC)cc2)nc2ccccc21,inactive,26.6 µM (active),29.8 µM (active),inactive,inactive,inactive,inactive,inactive,inactive,26.6 µM (active),inactive,inactive,inactive,inactive,inactive,inactive,inactive,inactive,,
Cc1cccc(C)c1NC(=O)C1CCCCN1C (configuration not stated),inactive,inactive,inactive,,,,,inactive,,inactive,inactive,inactive,inactive,inactive,inactive,inactive,,inactive,inactive,
O=C1[O][Bi][O]c2ccccc21,inactive,inactive,inactive,inactive,,,,inactive,,,inactive,inactive,inactive,inactive,inactive,inactive,inactive,inactive,inactive,
CCCCC[C@H](O)/C=C/[C@@H]1[C@@H](C/C=C\CCCC(=O)O)[C@@H](O)C[C@H]1O,inactive,inactive,inactive,inactive,,,,inactive,,inactive,,,inactive,,29.8 µM (active),,inactive,inactive,,
CC12CCC(C1)C(C)(C)C2=O (configuration not stated),inactive,inactive,inactive,,inactive,inactive,inactive,inactive,inactive,inactive,inactive,inactive,inactive,inactive,inactive,inactive,inactive,inactive,inactive,inactive
CC[C@@H](C)CCCCC(=O)N[C@@H](CCNCS(=O)(=O)O)C(=O)N[C@H](C(=O)N[C@@H](CCNCS(=O)(=O)O)C(=O)N[C@H]1CCNC(=O)[C@H]([C@@H](C)O)NC(=O)[C@H](CCNCS(=O)(=O)O)NC(=O)[C@H](CCNCS(=O)(=O)O)NC(=O)[C@H](CC(C)C)NC(=O)[C@@H](CC(C)C)NC(=O)[C@H](CCNCS(=O)(=O)O)NC1=O)[C@@H](C)O (X3-[Dab(CH2SO3H)]T[Dab(CH2SO3H)][Dab][Dab(CH2SO3H)][dL]L[Dab(CH2SO3H)][Dab(CH2SO3H)]T; lactam 4-C),inactive,23.7 µM (active),23.7 µM (active),,,inactive,inactive,inactive,inactive,inactive,inactive,inactive,inactive,inactive,inactive,inactive,inactive,inactive,18.8 µM (active),inactive
CCCCCCCCCCCCN1CCCC1=O,43.6 µM (active),24.3 µM (active),30.6 µM (active),inactive,,,,inactive,,,inactive,,,,,,inactive,inactive,30.6 µM (active),
C=CC[N@@+]12CC[C@@]34c5ccccc5N5/C=C6/[C@H]7C[C@H]8[C@@]9(CC[N@@+]8(CC=C)C/C7=C/CO)c7ccccc7N(/C=C(/[C@@H](C[C@@H]31)/C(=C\CO)C2)[C@H]54)[C@@H]69,inactive,inactive,inactive,inactive,,,,inactive,,,inactive,,inactive,,,,,inactive,inactive,inactive
COc1ccc([C@@H]2CC(=O)c3c(O)cc(O[C@@H]4O[C@H](CO[C@@H]5O[C@@H](C)[C@H](O)[C@@H](O)[C@H]5O)[C@@H](O)[C@H](O)[C@H]4O)cc3O2)cc1O,inactive,inactive,inactive,inactive,,inactive,inactive,inactive,inactive,inactive,inactive,inactive,inactive,inactive,inactive,inactive,,inactive,,inactive
CCN1\C(=C/C=C/C=C/c2sc3ccccc3[n+]2CC)Sc2ccccc21,23.9 µM (active) and 21.3 µM (active),133 nM (active) and 298 nM (active),237 nM (active) and 841 nM (active),2.68 µM (active) and 8.49 µM (active),,,,1.68 µM (active) and 5.96 µM (active),,5.96 µM (active) and 7.5 µM (active),,,67.4 nM (active) and 1.69 µM (active),inactive,,1.88 µM (active),11.9 µM (active),5.96 µM (active) and 10.6 µM (active),,2.37 µM (active) and 4.22 µM (active)
CC(=O)OCC(=O)[C@@]1(O)CC[C@H]2[C@@H]3C[C@H](C)C4=CC(=O)C=C[C@]4(C)[C@H]3[C@@H](O)C[C@@]21C,inactive,inactive,inactive,inactive,,,,inactive,,inactive,inactive,,inactive,inactive,18.8 µM (active),,inactive,inactive,,inactive
NC(=O)[C@@H]1C[C@]2(NC(=O)NC2=O)c2cc(F)ccc2O1,inactive,inactive,,inactive,,,,inactive,,inactive,inactive,inactive,inactive,inactive,inactive,inactive,inactive,inactive,inactive,
Nc1nc(NC2CC2)c2ncn([C@@H]3C=C[C@@H](CO)C3)c2n1,inactive,inactive,,inactive,,,,inactive,,inactive,inactive,inactive,inactive,inactive,2.66 µM (active),,inactive,inactive,inactive,inactive
COc1cc2c(cc1O)CCN[C@]21CS[C@@H]2c3c(OC(C)=O)c(C)c4c(c3[C@H](COC1=O)N1[C@@H]2[C@H]2c3c(cc(C)c(OC)c3O)C[C@@H]([C@@H]1O)N2C)OCO4,60.1 nM (active) and 17.4 nM (active),0.9 nM (active) and 2.4 nM (active),0.0486 µM (active),,,,,inactive,,2.4 nM (active) and 4.3 nM (active),,33.8 nM [inconclusive] (active) and 49 nM [inconclusive] (active),,inactive,,26.6 nM (active) and 43.3 nM (active),26.6 µM (active) and 13.7 µM (active),29.8 nM (active) and 48.6 nM (active),,1.9 nM (active) and 2.7 nM (active)
